A selection: hits, their analogues and other compounds. The true share with any hit is near 13%.
USP30 block: inhibitors of human USP30 deubiquitinase | inhibition, % at 25 µM | purified USP30, Ub-rhodamine cleavage fluorescence | AID 1645860 | Q70CQ3 | 47,000 tested, 5.3% active
Target sequence (Q70CQ3 whole entry, looked up): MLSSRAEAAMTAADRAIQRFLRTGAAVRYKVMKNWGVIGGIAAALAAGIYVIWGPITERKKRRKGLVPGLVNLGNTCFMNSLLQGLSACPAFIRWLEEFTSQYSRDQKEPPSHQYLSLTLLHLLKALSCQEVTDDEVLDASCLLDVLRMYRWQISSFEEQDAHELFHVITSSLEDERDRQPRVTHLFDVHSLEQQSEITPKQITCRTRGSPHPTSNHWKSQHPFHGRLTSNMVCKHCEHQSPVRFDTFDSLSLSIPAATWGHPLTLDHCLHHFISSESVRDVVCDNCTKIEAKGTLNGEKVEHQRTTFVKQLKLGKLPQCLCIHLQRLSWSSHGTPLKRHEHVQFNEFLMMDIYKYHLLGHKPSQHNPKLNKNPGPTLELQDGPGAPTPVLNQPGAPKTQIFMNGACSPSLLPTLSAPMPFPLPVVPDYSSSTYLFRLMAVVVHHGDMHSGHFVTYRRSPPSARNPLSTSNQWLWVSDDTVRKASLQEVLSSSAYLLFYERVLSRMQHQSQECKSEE
USP10 block: blocks human USP10 ubiquitin-rhodamine cleavage. inhibition, % at 20 µM. purified USP10, Ub-rhodamine fluorescence, 60 min. 47,000 tested, 1.1% active
USP17 block: blocks human USP17 ubiquitin-rhodamine cleavage; A8MUK1; purified USP17, Ub-rhodamine cleavage fluorescence, 3 h; inhibition, % at 50 µM; 47,000 tested, 6.5% active; AID 1645855
USP8 block: human USP8 deubiquitinase inhibition. AID 1645853. 47,000 tested, 4.2% active. purified USP8, Ub-rhodamine cleavage fluorescence, 30 min. P40818. inhibition, % at 20 µM
USP28 block: human USP28 deubiquitinase inhibition; purified USP28, Ub-rhodamine cleavage fluorescence, 30 min; inhibition, % at 25 µM; 47,000 tested, 3% active; AID 1645857
An asterisk follows results filed as active; . = not tested or not shown. Rule as the data show it: active = inhibition above about 30%; inactive = the rest.

SMILES	USP30 block	USP10 block	USP17 block	USP8 block	USP28 block
CCOC(=O)c1noc2nc(C)nc(NCc3ccccc3OC)c12	10.7	-2.1	21.0	43.3*	12.7
O=C(Nc1ccc(Cn2cncn2)cc1)c1ccc2c(c1)OCO2	15.0	-0.8	3.5	7.8	45.0*
COc1ccc(-c2nc(NC(=O)c3c(-c4ccccc4)noc3C)sc2C)cc1	14.2	5.3	-0.1	0.0	12.8
Cc1sc2nc(SCC(=O)Nc3ccccc3O)n(Cc3ccco3)c(=O)c2c1C	14.8	20.7	13.3	53.8*	11.9
CCc1cc2c(=O)n(Cc3ccco3)c(SCC(=O)Nc3ccccc3O)nc2s1	43.7*	19.5	.	11.4	13.3
O=S(=O)(Nc1nc2ccccc2nc1NCc1ccc2c(c1)OCO2)c1ccc(F)cc1	-135.3	0.5	-25.0	-10.3	-40.5
CC(Nc1ccccc1)c1nc2scc(-c3ccccc3)c2c(=O)[nH]1 (stereo not drawn)	1.1	2.4	14.6	0.2	-7.5
COc1ccc(Cn2c(C)nc3c(NS(=O)(=O)c4ccc(F)cc4)c(C)c(C)cc32)cc1	15.4	0.9	0.1	-13.1	1.8
Cc1cc(C(=O)Nc2cc(C)n(Cc3ccc(Cl)cc3)n2)no1	1.1	1.7	11.4	-0.1	72.5*
COc1ccccc1N1CCN(C(=O)c2snc(-c3ccccn3)c2N)CC1	1.5	8.1	8.6	0.6	3.8
COc1ccc(-c2cc(=O)c3cc(OC(=O)C4CCCCC4)ccc3o2)cc1	1.4	5.4	-37.5	15.5	6.8
Cc1cc(C)nc(SCc2cc(=O)n3[nH]c(C)c(-c4ccccc4)c3n2)n1	46.2*	12.6	-4.7	-108.0	22.6
CC(C)N(C)C1CCN(S(=O)(=O)c2ccc3c(c2)NC(=O)CCS3)CC1	6.9	1.6	1.7	13.9	3.2
CCn1ncc(Cn2cc(Cl)c(N)n2)c1C	17.6	-0.8	-1.7	-32.9	8.7
COc1cccc(NC(=O)c2nc3c(s2)CCN(C(=O)c2ccccc2)CC3)c1	7.0	-0.7	-10.5	2.4	10.0
COc1ccc(S(=O)(=O)NCCc2nnc3ccc(SCC(=O)NCc4ccccc4)nn23)cc1	5.0	-5.2	0.2	11.8	-0.2
Cc1cn2nnc(C(=O)Nc3ccc(Cl)c(Cl)c3)c2c(=O)[nH]1	-16.6	14.3	2.6	96.5*	-9.3
CN(C)c1ncncc1N1CCC(C(=O)NCc2ccccc2)CC1	-0.5	-0.8	5.0	-0.8	19.1
Cc1ccc2c(c1)C(C)(C)C1(/C=C/c3ccc(OCc4ccccc4)cc3)NC(=O)CN21 (stereo not drawn)	-103.2	-4.9	-31.2	-14.2	-34.2
COc1ccc(OC)c(-n2nnc(-c3nc(-c4ccccc4C)no3)c2C)c1	.	9.6	31.5*	0.0	.
O=C(Nc1ccccc1F)N1CCN(c2cc(-c3ccncc3)[nH]n2)CC1	17.2	-0.1	2.6	-0.1	6.7
COc1cccc(-n2cnc3cc(C(=O)NC4CC4)ccc3c2=O)c1	-13.7	1.5	72.7*	92.2*	-4.3
CC(=O)C1=C(C)Nc2nc3ccccc3n2C1c1cccs1 (stereo not drawn)	49.4*	0.3	37.5*	-1.0	21.7
O=C1COc2ccc(C(=O)Nc3cccc4ncccc34)cc2N1	-125.6	-4.2	36.7*	-7.6	15.2
Cc1nc2ccccn2c1C1(O)C(=O)Nc2c(Cl)cc(Cl)cc21 (stereo not drawn)	23.6	0.1	52.1*	87.6*	20.9
SMILES	USP30 block	USP10 block	USP17 block	USP8 block	USP28 block
Cc1c(C(=O)NCCCN2CCOCC2)oc2ccc3c(c12)C(=O)CC(C)(c1ccc(Cl)cc1)O3 (stereo not drawn)	18.7	4.2	9.8	0.4	41.6*
O=C(CNC(=O)c1ccc2nc(-n3cccc3)sc2c1)NCc1cccc(Cl)c1	-70.4	-0.3	-50.6	68.6*	-28.6
COCCN1CCc2c(cccc2-n2nnc(C(=O)NCC3CCCCC3)c2C)C1	-37.2	-6.4	-36.6	-155.9	-16.9
COc1ccc(CCn2cnc3c4ccccc4n(C)c3c2=O)cc1OC	10.1	-2.9	2.9	13.1	67.2*
COc1cccc(C(=O)Nc2nc3ccc(S(=O)(=O)N4CCOCC4)cc3s2)c1OC	.	-0.1	47.4*	7.2	.
O=S1(=O)NC(=NCCc2cccc(F)c2)c2ccccc21	33.5*	0.6	49.4*	21.8	6.2
COC(=O)c1ccc(CSc2nc3ccncc3n2CC(=O)N2CCCC2)cc1	-17.7	-1.7	-25.5	-126.2	-9.8
Cc1cc(NC(=O)CSc2nnc(-c3ccc4c(c3)OCCO4)o2)no1	-0.2	-4.4	11.2	31.0*	-11.1
Cc1ccc(F)cc1NC(=O)c1cnc2ccccn2c1=O	0.2	-0.9	-3.6	1.1	-1.6
COc1ccc(C(=O)NCc2noc(C3CCCC3)n2)cc1OC	.	-0.4	-3.9	1.5	.
C[C@H]1CCCC(=O)CCCCCc2cc(OCc3ccccc3)cc(O)c2C(=O)O1	31.8*	4.1	20.9	12.1	4.1
Cc1cc(C(=O)N2CCc3ccccc3C2)c2ccccc2n1	-233.9	-1.6	-72.9	-23.3	-53.5
Cc1cc(Nc2cccc(C(=O)Nc3ccccc3C)c2)n2nc(-c3cccnc3)nc2n1	46.1*	1.6	8.0	-11.7	25.0
O=C(Nc1ccncc1)c1cc(Br)ccc1F	35.2*	2.5	24.9	13.9	13.7
Cc1noc(-c2ccc(N3CCCC(C(=O)NCc4ccc(F)cc4)C3)nc2)n1 (stereo not drawn)	28.0	-1.4	57.9*	3.1	16.4
COc1cccc(C(=O)Nc2ccc3nc(N4CCN(c5ncccn5)CC4)cc(C)c3c2)c1OC	85.2*	-3.2	59.4*	58.6*	23.8
COCCCNC(=O)c1ccc(-c2ccc(N3CCCCC3)nc2)cc1	17.2	12.1	11.5	36.9*	18.4
Cc1ccc(S(=O)(=O)N2CCN3C(=O)[C@@H](Cc4ccccc4)N(C)C(=O)[C@@H]3C2)cc1	30.6*	1.3	17.9	25.6	15.7
COc1ccc(S(=O)(=O)N2CCC3(CC2)CC3c2nc(-c3cccnc3)no2)c(C)c1 (stereo not drawn)	36.3*	5.1	19.0	0.5	4.7
CN(C)C(=O)N1Cc2ccccc2C2(CCNCC2)C1	30.7*	2.8	21.8	-29.3	15.5
c1ccc(CSc2ccc3nnc(-c4ccncc4)n3n2)nc1	-2.9	-2.7	-22.9	-169.5	7.6
Clc1ccc(-c2csc3ncnc(NC4CC4)c23)cc1	24.3	0.3	3.4	16.1	6.9
CCc1ccc(C(C)NC(=O)C2CCN(c3ccc4nncn4n3)CC2)cc1 (stereo not drawn)	8.9	0.7	6.8	3.3	54.1*
CCCCC(=O)N1CCCC1c1nnc(C(=O)Nc2cccc(F)c2)s1 (stereo not drawn)	6.7	-1.6	-1.7	-34.0	8.7
NC(=O)c1[nH]cnc1NC(=O)Cc1ccc(Cl)c(Cl)c1	3.9	0.6	-7.2	0.1	13.4

Compound activity from PubChem.
